{"source": "PubChem BioAssay (NCATS)", "note": "Results filed as inconclusive are left out. Unmarked numbers belong to inactive results. Activity calls are given as the source filed them. The call rests on the fitted dose curve; in most records, active means well fitted cell-killing curve with a large enough effect; inconclusive means small, poorly fitted or top-dose-only effect, or effect the other way; inactive means flat fitted curve, though single readings scatter. On the % scale 0 is the no-effect control and ±100 the full control effect; potency means the concentration at half of the fitted maximal effect."}
{"tested_on": "Tov-21-G", "assay": "Primary qHTS to identify gynecologic anti-cancer compounds using libraries of approved drugs and bioactive compounds (AID 1345084); further: nearly all actives have a fitted effect of over 55% in size", "conditions": "Gynecologic cancer cell panel viability, ATPlite luminescence, 48 h; series mostly up to 57.5 µM; activity change, negative = cytotoxicity: at the top concentration", "how_it_was_run": "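Five-concentration response, 48 h; readout is ATP-driven luciferase luminescence.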"}
{"smiles": "COc1cc2nc(N3CCN(C(=O)COc4c(OC)cccc4C(C)C)CC3)nc(N)c2cc1OC", "activity change, negative = cytotoxicity": "-0.567%"}
{"smiles": "CC[C@H](C(=O)Nc1ccccc1N1CCCC1)c1ccccc1", "activity change, negative = cytotoxicity": "13.6%"}
{"smiles": "N#Cc1ccc(N2N=C3c4ccc(C(=O)O)cc4CC[C@@H]3[C@@H]2C2CCCC2)cc1Cl", "activity change, negative = cytotoxicity": "0.687%"}
{"smiles": "CN(C)C(=O)Nc1cccc(-c2ccc(N(C)C)cc2)c1", "activity change, negative = cytotoxicity": "-12.7%"}
{"smiles": "O=C(NC1(c2ccccc2)CC1)c1c(CN2CCC(N3CCCCC3)CC2)c(-c2cccc(C(F)(F)F)c2)nc2cc(Br)ccc12", "activity change, negative = cytotoxicity": "2.77%"}
{"smiles": "C=C1CCC[C@]2(C)CC/C(=C(/CO)C(=O)OC)C[C@@H]12", "activity change, negative = cytotoxicity": "5.87%"}
{"smiles": "CCOC(=O)N1c2ccc(C(F)(F)F)cc2C(N(Cc2cc(C(F)(F)F)cc(C(F)(F)F)c2)C(=O)OC)CC1CC", "note": "(stereo unspecified)", "activity change, negative = cytotoxicity": "7.7%"}
{"smiles": "CCC(C(C)O)n1ncn(-c2ccc(N3CCN(c4ccc(OCC5COC(Cn6cncn6)(c6ccc(F)cc6F)C5)cc4)CC3)cc2)c1=O", "note": "(stereo unspecified)", "activity change, negative = cytotoxicity": "1.58%"}
{"smiles": "CCC(C)C(=O)Oc1cc(C)ccc1C1(COC(=O)C(C)C)CO1", "note": "(stereo unspecified)", "activity change, negative = cytotoxicity": "5.88% [at 38.5 µM]"}
{"smiles": "CC/C=C\\CC1C(=O)C=CC1(CCCCC1CCC(=O)O1)OC(C)=O", "note": "(stereo unspecified)", "activity change, negative = cytotoxicity": "-10.5% [at 38.5 µM]"}
{"smiles": "C=C1C(=O)OC2CC(C)C(CCC(C)O)=CCC12", "note": "(stereo unspecified)", "activity change, negative = cytotoxicity": "-22%"}
{"smiles": "COc1ccc(CN2CCN(CCCSc3cc(C(C)(C)C)c(O)c(C(C)(C)C)c3)CC2)c(OC)c1OC", "activity change, negative = cytotoxicity": "7.27% [at 11.6 µM]"}
{"smiles": "Cc1nc(Nc2ccc(F)cc2)nc(N2CCc3ccccc3C2C)c1C", "note": "(stereo unspecified)", "activity change, negative = cytotoxicity": "-0.246%"}
{"smiles": "Clc1ccc(Cn2c(Cc3ccccc3)nc3ccccc32)cc1", "activity change, negative = cytotoxicity": "7.35%"}
{"smiles": "CC(=O)O[C@H]1[C@@]2(O)C[C@H](C)[C@H](OC(=O)c3ccccc3)[C@@H]2[C@@H](OC(=O)CO)[C@]2(OC(C)=O)C[C@H]3C(=O)C(C)(C)C[C@@H]3[C@@]1(C)[C@H]2OC(C)=O", "activity change, negative = cytotoxicity": "3.1% [at 25.3 µM]"}
{"smiles": "Cc1nc(C#Cc2ccnc(Cl)c2)c(C)n1-c1ccc(OC(F)(F)F)cc1", "activity change, negative = cytotoxicity": "-5.82%"}
{"smiles": "O=C(NCCCCCCCCNC(=O)C(Cl)Cl)C(Cl)Cl", "activity change, negative = cytotoxicity": "16.6%"}
{"smiles": "COC(=O)/C=C/C=C/C(=O)OC1C=C2COC(=O)C2(O)C2(C)CCCC(C)(C)C12", "note": "(stereo unspecified)", "activity change, negative = cytotoxicity": "-0.464% [at 25.3 µM]"}
{"smiles": "Cc1sc2c(c1C)C(c1ccc(Cl)cc1)=N[C@H](CC(=O)NCCCCNC(=O)COc1cccc3c1C(=O)N([C@H]1CCC(=O)NC1=O)C3=O)c1nnc(C)n1-2", "Potency": "1.78 µM (active)"}
{"smiles": "NC(=O)C1=CC2C3C=CC2C(OC3=O)O1", "note": "(stereo unspecified)", "activity change, negative = cytotoxicity": "-0.267%"}
{"smiles": "CC(C)(C)OC(=O)c1ncn2c1C(C)(C)Nc1ccccc1-2", "activity change, negative = cytotoxicity": "5.77%"}
{"smiles": "C[C@H]1CC[C@@]2(OC1)O[C@H]1CC3C4CC[C@H]5C[C@@H](O)CC[C@]5(C)C4=CC(=O)[C@]3(C)[C@H]1[C@@H]2C", "note": "(stereo partly specified)", "activity change, negative = cytotoxicity": "-4.6% [at 25.3 µM]"}
{"smiles": "O=S(=O)(Nc1cc(Cl)c(Oc2cnc3ccccc3c2)c(Cl)c1)c1ccc(Cl)cc1Cl", "activity change, negative = cytotoxicity": "-0.393%"}
{"smiles": "NC(N)=NC(=O)c1cnn(-c2cccc3ncccc23)c1C1CC1", "activity change, negative = cytotoxicity": "12.7%"}
{"smiles": "CC(=O)O[C@@H]1CC2C(/C=C(\\C)C(=O)[C@@]3(O)C[C@@H](C)[C@H](OC(=O)c4ccccc4)C3/C=C/1C)C2(C)C", "note": "(stereo partly specified)", "activity change, negative = cytotoxicity": "2.27% [at 25.3 µM]"}
{"smiles": "CC(=O)OC(C)(C)/C=C/C(=O)[C@](C)(O)[C@H]1C(O)C[C@@]2(C)[C@@H]3CC=C4[C@@H](C=C(O[C@@H]5O[C@H](CO)[C@@H](O)[C@H](O)[C@H]5O)C(=O)C4(C)C)[C@]3(C)C(=O)C[C@]12C", "note": "(stereo partly specified)", "activity change, negative = cytotoxicity": "3.37% [at 25.3 µM]"}
{"smiles": "Cc1c(Cl)cccc1S(=O)(=O)Nc1nc(NCCc2ccccc2)nc2c1CN(Cc1ccccc1)CC2", "activity change, negative = cytotoxicity": "10.3%"}
{"smiles": "O=C1c2ccc(Nc3ccc(F)cc3F)cc2CCc2ccc(OCC(O)CO)cc21", "note": "(stereo unspecified)", "activity change, negative = cytotoxicity": "-1.01%"}
{"smiles": "C=C1/C(=C/C=C2\\CCC[C@]3(C)[C@@H]([C@H](C)/C=C/[C@H](O)C4CC4)CC[C@@H]23)C[C@@H](O)C[C@@H]1O", "activity change, negative = cytotoxicity": "-1.1%"}
{"smiles": "Cc1cnc(-c2ccccc2C(C)C)nc1NCc1ccc(-n2ccnn2)cc1", "activity change, negative = cytotoxicity": "-0.207%"}
{"smiles": "C=CCC1=C[C@]2(OC)[C@H](C)[C@@H](c3ccc4c(c3)OCO4)O[C@]2(OC)CC1=O", "activity change, negative = cytotoxicity": "9.18% [at 38.5 µM]"}
{"smiles": "Nc1nc2c(nc(Br)n2[C@@H]2O[C@@H]3COP(=O)(O)O[C@H]3[C@H]2O)c(=O)[nH]1", "activity change, negative = cytotoxicity": "-9.78%"}
{"smiles": "CC#C[C@@H](CC(=O)O)c1ccc(OCc2cccc(-c3ccc(C(F)(F)F)cc3)c2)cc1", "activity change, negative = cytotoxicity": "5.31%"}
{"smiles": "Cc1cc(NC(=O)NCCN2CCC(O)(Cc3ccccc3)CC2)c2ccccc2n1", "activity change, negative = cytotoxicity": "0.75%"}
{"smiles": "COc1ccc(N(C(=O)Nc2c(C)cccc2C)c2cc(Nc3ccc(N4CCN(C)CC4)cc3)ncn2)c(OC)c1", "Potency": "12.6 µM (active)"}
{"smiles": "Cc1cc(-c2ncc(-c3cccnc3)cc2/C=C/c2ccccc2)cnc1-c1cccnc1", "activity change, negative = cytotoxicity": "-1.35%"}
